Experiment [1] in a line: NCI Yeast Anticancer Drug Screen. Data for the rad50 strain (AID 155).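 Also: 0% = growth of vehicle-only cultures of the same strain.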 As to conditions: S. cerevisiae rad50 strain growth inhibition, active compounds read high; at 50.0 µM unless noted. A digest of the protocol:
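Yeast carrying a defined DNA repair defect were exposed to test compounds, and growth was compared with vehicle-treated controls to give percent inhibition.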

Experiment [2] in a line: NCI Yeast Anticancer Drug Screen. Data for the mec2-1 strain (AID 157). As to conditions: S. cerevisiae mec2-1 strain, active compounds read high; at 50.0 µM unless noted. The procedure, abridged: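 mec2-1 yeast strain, carrying an alteration in DNA damage repair or cell cycle control, was exposed to compounds; growth inhibition was measured relative to vehicle-treated controls.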

Experiment [3] is described as follows: NCI Yeast Anticancer Drug Screen. Data for the sgs1 mgt1 strain (AID 161).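 Also: 0% = growth of cultures given vehicle only.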 As to conditions: S. cerevisiae sgs1 mgt1 strain, active compounds read high; at 50.0 µM unless noted. A digest of the protocol:
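Percent growth inhibition was derived by comparing compound-exposed mutant yeast with vehicle-exposed cultures. The strain carries alterations in DNA damage repair.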

The nature of experiment [4]: NCI Yeast Anticancer Drug Screen. Data for the cln2 rad14 strain (AID 165).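 Also: 0% = growth equal to vehicle treated cultures.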 The settings on record: S. cerevisiae cln2 rad14 strain, active compounds read high; at 50.0 µM unless noted. A digest of the protocol: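 Yeast carrying cln2 and rad14 alterations (cell cycle control and DNA damage repair) were exposed to compounds. Growth inhibition was measured against vehicle-treated controls.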

The nature of experiment [5]: NCI Yeast Anticancer Drug Screen. Data for the bub3 strain (AID 167). The settings on record: S. cerevisiae bub3 mutant strain, active compounds read high; at 50.0 µM unless noted. A digest of the protocol: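 Compounds were applied to a genetically altered yeast strain carrying a cell-cycle control defect. Growth inhibition was scored against vehicle-treated controls.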
Experiment [6] in a line: NCI Yeast Anticancer Drug Screen. Data for the mlh1 rad18 strain (AID 175). The settings on record: S. cerevisiae mlh1 rad18 strain growth inhibition, active compounds read high; at 50.0 µM unless noted. A digest of the protocol:
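Growth inhibition of the yeast strain was measured after compound exposure and expressed relative to vehicle-treated controls. The strain carries defined defects in DNA damage repair.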

Molecules are shown by their SMILES. The panel holds about 79,000 compounds, 15% with a hit somewhere; the sample as a whole holds those more often. Values without a mark were called inactive. Calls of active or inactive are those of the source. Rule as the data show it: active = growth inhibition above about 70%; inactive = the rest.

As for `C[Si](C)(CCl)N([Si](C)(C)CCl)[Si](C)(C)CCl`, the growth inhibition in experiment [1] was 13.1%; in experiment [2], 8.55%; in experiment [3] it was 0.7%; in experiment [4] it was -19.7%; in experiment [5], -2.6%; in experiment [6], -10.1%.
`O=S1(=O)OCCOS(=O)(=O)C1C1c2ccccc2-c2ccccc21`: the growth inhibition in experiment [1] was 13.4%; in experiment [2] it was 2.95%; in experiment [3], 18.7%; in experiment [4], 7.6%; in experiment [5], -1.25%; in experiment [6], -32.3%.
Turning to `C[N+]1(CC(=O)c2ccc(Cl)cc2)CCOCC1`, the growth inhibition in experiment [1] is 20.8%; in experiment [2] it was 7.45%; in experiment [3], 10.6%; in experiment [4] it was -20.9%; in experiment [5], 6.6%; in experiment [6], 28.1%.
For the molecule `Cc1cccc(C)c1NC(=O)c1c(Cl)c(Cl)c(Cl)c(Cl)c1C(=O)O`, the growth inhibition was -25.9% in experiment [1]; 11.8% in experiment [2]; -15.7% in experiment [3]; -20% in experiment [4]; 4.55% in experiment [5]; -18.2% in experiment [6].
Take `CCCc1cc(Cl)ccc1OCC(=O)O`: the growth inhibition in experiment [1] is 32.4%; in experiment [2], 18.9%; in experiment [3], 14.1%; in experiment [4], 11.6%; in experiment [5] it was 20.5%; in experiment [6] it was 10.3%.
For `O=C(O)c1cccc(C(=O)O)c1Sc1ccccc1`, the growth inhibition is 1.9% in experiment [1]; 1.9% in experiment [2]; 5.75% in experiment [3]; 11.3% in experiment [4]; -0.1% in experiment [5]; 12.1% in experiment [6].
For `CS(=O)(=O)c1cccc(C(=O)O)c1`, the growth inhibition in experiment [1] was 12.4%; in experiment [2], 7.65%; in experiment [3], 4.05%; in experiment [4], -16.1%; in experiment [5], 1.35%; in experiment [6], -18%.
For the molecule `N#CNC(N)=NCCO`, the growth inhibition is -22.2% in experiment [1]; -2.25% in experiment [2]; -36.9% in experiment [3]; -12% in experiment [4]; -28.5% in experiment [5]; -20.6% in experiment [6].
For `COC(=O)CC(NC(=O)OCc1ccccc1)C(=O)NCC(=O)Oc1ccc([N+](=O)[O-])cc1` (stereo not given), the growth inhibition in experiment [1] was 21.1%; in experiment [2], 11.8%; in experiment [3], 12.2%; in experiment [4], 12.2%; in experiment [5], 5.75%; in experiment [6], 8.5%.
For the molecule `CC(C)(C)NC(=O)CCCl`, the growth inhibition was 16.4% in experiment [1]; 14.4% in experiment [2]; 16.5% in experiment [3]; 5.6% in experiment [4]; 1.8% in experiment [5]; 41.8% in experiment [6].
Turning to `CSc1nc(SC)c2cnn(CC3CO3)c2n1` (stereo not given), the growth inhibition in experiment [1] is 44.2%; in experiment [2] it was -15.2%; in experiment [3], 60.8%; in experiment [4], 11.1%; in experiment [5], -20.1%; in experiment [6], 39.5%.
Turning to `Cc1ccc(C(CCC#N)OC(C)C)cc1` (stereo not given), the growth inhibition in experiment [1] is 0.95%; in experiment [2], 19.8%; in experiment [3] it was 25.1%; in experiment [4] it was 11.9%; in experiment [5], 3.15%; in experiment [6], 21.1%.
As to `O=C(O)c1cc(C(=O)C(=O)c2cc(C(=O)O)c(O)c3ccccc23)c2ccccc2c1O`, the growth inhibition was -31.7% in experiment [1]; -25.4% in experiment [2]; -7.15% in experiment [3]; -0.4% in experiment [4]; -17.9% in experiment [5]; -19.4% in experiment [6].
On to `Cc1cc[n+](CCC(N)=O)cc1`, for which the growth inhibition is -10.8% in experiment [1]; -30.8% in experiment [2]; -3% in experiment [3]; 1.85% in experiment [4]; -16.9% in experiment [5]; -19.9% in experiment [6].
On to `CCCCCO.CCCCCO.CCCCCO.CCCCCO.[Ti]`, for which the growth inhibition is 3.45% in experiment [1]; -33% in experiment [2]; -3.3% in experiment [3]; 8.55% in experiment [4]; -20% in experiment [5]; -1.65% in experiment [6].
With `Cc1cc2nc3c4ccccc4scc-3c2cc1C`, the growth inhibition in experiment [1] is 99% (active); in experiment [2], 99.3% (active); in experiment [3] it was 99.3% (active); in experiment [4], 99% (active); in experiment [5] it was 99.1% (active); in experiment [6] it was 98% (active).
Take `COc1cc(Nc2cnc3cc(C(F)(F)F)ccc3n2)cc(OC)c1OC`: the growth inhibition is 16.9% in experiment [1]; 0.95% in experiment [2]; 21.9% in experiment [3]; 12.2% in experiment [4]; -14.1% in experiment [5]; -1.55% in experiment [6].
Regarding `OC(CN1CCCC1)c1ccccc1` (stereo not given), the growth inhibition in experiment [1] was -1.8%; in experiment [2], -11.2%; in experiment [3], 15.9%; in experiment [4], 28.6%; in experiment [5], -0.25%; in experiment [6] it was -30.6%.
For `COc1cccc(Br)n1`, the growth inhibition in experiment [1] is -4.15%; in experiment [2], -17.1%; in experiment [3], 6.95%; in experiment [4] it was 15.1%; in experiment [5], -8.85%; in experiment [6], 26.9%.
As for `Fc1ccc2c(c1)SC1Oc3ccccc3-c3c1c-2nn3-c1ccccc1` (stereo not given), the growth inhibition in experiment [1] was -5.45%; in experiment [2] it was -7.45%; in experiment [3], -17.4%; in experiment [4], 8.8%; in experiment [5] it was -11.1%; in experiment [6] it was -2.6%.

(Values after PubChem BioAssay (NCI).)
